MsrA act: bovine MsrA enzyme activators, primary screen, biochemical, absorbance, HTS. activation, % at 10.6 µM. purified bovine MsrA, absorbance read-out. 360,000 compounds, 0.3% hits. AID 602163, 2012. Methionine sulfoxide reductase A (Bos taurus); in the data active = activation above about 7.5%;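 also: 0% = vehicle and 100% = reference activator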
MsrA inhibitor: bovine MsrA enzyme inhibitors, primary screen, biochemical, absorbance, HTS; Methionine sulfoxide reductase A (Bos taurus); purified bovine MsrA, absorbance read-out; inhibition, % at 15.5 µM; 360,000 compounds, 0.75% hits; in the data active = inhibition above about 4.5%;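 also: 0% = vehicle wells with enzyme and 100% = reference inhibitor wells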
rCAG binder: binders of r(CAG) RNA repeats, primary screen, biochemical, fluorescence | 370,000 compounds, 1.3% hits | r(CAG) RNA repeat, TO-PRO-1 dye displacement fluorescence | inhibition, % at 3 µM;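 active = inhibition above the plate cutoff, the mean of all test compounds on that plate plus 3 SD, cut at about 35% in these data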;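 also: 0% = DMSO alone and 100% = 100 µM mitoxantrone as full dye displacement; higher means more dye released from RNA so lower well fluorescence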
sPLA2-III inh: human group III sPLA2 inhibitors, primary screen, biochemical, QFRET, BODIPY PC-A2 liposome substrate; QFRET BODIPY PC-A2 liposome hydrolysis, fluorescence; 370,000 compounds, 0.56% hits; inhibition, % at 12.2 µM;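 active = inhibition above mean plus 3 SD of compounds lying within the high and low control bounds, cut at about 19% in these data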;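 also: 0% = median of test compound wells and 100% = no enzyme DMSO wells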
Target sequence (Q9NZ20 whole entry, looked up): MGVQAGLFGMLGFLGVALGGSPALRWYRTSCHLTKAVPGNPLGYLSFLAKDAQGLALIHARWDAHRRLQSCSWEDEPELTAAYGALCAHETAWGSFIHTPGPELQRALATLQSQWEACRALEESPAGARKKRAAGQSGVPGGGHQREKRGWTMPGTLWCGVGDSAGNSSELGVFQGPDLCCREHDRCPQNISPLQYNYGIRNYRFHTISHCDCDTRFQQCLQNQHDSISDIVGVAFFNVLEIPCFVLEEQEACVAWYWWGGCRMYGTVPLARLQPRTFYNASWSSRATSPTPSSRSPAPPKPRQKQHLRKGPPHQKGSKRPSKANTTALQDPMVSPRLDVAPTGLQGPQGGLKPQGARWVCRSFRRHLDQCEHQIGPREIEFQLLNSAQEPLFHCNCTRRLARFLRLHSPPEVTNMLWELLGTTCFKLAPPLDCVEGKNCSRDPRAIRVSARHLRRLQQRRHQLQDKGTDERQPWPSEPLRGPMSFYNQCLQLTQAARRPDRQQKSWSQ
sPLA2 confirm: human group III sPLA2 inhibitors, confirmation, biochemical, QFRET, triplicate. shares compounds with sPLA2-III inh. recombinant hGIII-sPLA2, BODIPY PC-A2 QFRET fluorescence. inhibition, % at 12.2 µM. 2,000 compounds, 34% hits. AID 743280, 2014;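 active = mean inhibition across triplicates above the hit cutoff set in the earlier primary screen, cut at about 19% in these data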;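 also: 0% = enzyme with DMSO and 100% = DMSO wells lacking enzyme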
BODIPY interf: 535nm fluorescence optical interference, confirmation, artefact control for HGIII-sPLA2 inhibitor project, biochemical, QFRET; inhibition, % at 12.2 µM; 2,000 compounds, 8.5% hits; shares compounds with sPLA2-III inh; AID 743282, 2014; BODIPY FL product fluorescence interference;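 active = average inhibition above the solvent-only control mean plus 3 SD, cut at about 6% in these data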;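 also: 0% = DMSO with substrate plus product and 100% = DMSO with substrate alone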
535nm interf DR: 535nm fluorescence optical interference, dose response, artefact control for HGIII-sPLA2 inhibitor project, biochemical, QFRET. BODIPY FL product fluorescence interference, cell-free. 240 tested, under 10 active. IC50, µM. shares compounds with sPLA2-III inh;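 active = IC50 at or below 10 µM; inactive = IC50 above 10 µM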
* = called active by the depositor; · = not tested or not shown. Compounds with a hit are over-represented: about 2.8% of the library has one in this group of screens.

SMILES | MsrA act | MsrA inhibitor | rCAG binder | sPLA2-III inh | sPLA2 confirm | BODIPY interf | others
CN1C(=O)/C(=C/c2ccccc2OCc2ccc(C(=O)O)cc2)NC1=S | -10.3 | 2.2 | 10.4 | 6.9 | · | ·
c1cc(-c2nnc3n2N=C(c2ccc4c(c2)OCO4)CS3)ccn1 | · | · | -0.3 | 21.8* | -0.2 | -10.0
N#CCCn1cc(/C=N/O)c(-c2cccc([N+](=O)[O-])c2)n1 | -3.6 | -0.4 | -1.3 | -5.1 | · | ·
S=C(NCC1CCCCC1)Nc1cccnc1 | -9.7 | 0.4 | -2.2 | 22.6* | 6.5 | -5.5
COc1ccccc1Cn1c(=S)[nH]c2cc(C(=O)NCCCN3CCOCC3)ccc2c1=O | 2.0 | 0.5 | 6.5 | 20.4* | 12.1 | -9.0
CCn1c(CSCc2ccc(C)cc2)n[nH]c1=S | -1.6 | 0.9 | -4.4 | 29.9* | 25.0* | 2.5
COc1ccc(C)cc1NCc1cc(=O)oc2cc(-c3ccccc3)c(O)cc12 | -1.5 | 0.1 | 12.9 | 4.5 | · | ·
CC(C)C[C@@H]1COc2cc(N3CCCC3)ccc2S(=O)(=O)N1 | · | 1.9 | 3.0 | 20.6* | 16.6 | -5.8
COc1cccc(CNC(=O)C[C@H]2CC[C@H]3[C@@H](COc4ccc(NC(=O)c5cccs5)cc4C(=O)N3C)O2)c1 | · | · | 8.9 | -27.7 | · | ·
COc1ccc2c(c1)c(C(=O)N/N=C/c1ccc(Br)cc1)c(C)n2C | -8.8 | 0.0 | 2.2 | -0.8 | · | ·
CCOc1ccc(Cc2nnc(SCC(=O)c3ccc(OC)cc3)o2)cc1 | -1.3 | -1.0 | -4.0 | -51.4 | · | ·
COC(=O)c1sccc1NC(=O)c1ccc(C)o1 | -0.9 | 0.6 | -2.3 | -9.7 | · | ·
O=C(N/N=C\c1cn[nH]c1-c1ccccc1)c1ccc([N+](=O)[O-])cc1 | -1.0 | 2.6 | 1.3 | -2.7 | · | ·
COc1cccc(C(=O)COC(=O)CCC(=O)NC2CCCCC2)c1 | 2.7 | -0.4 | -7.4 | -1.8 | · | ·
Fc1ccc(C2CCCCN2Cc2nc(CC3CC3)no2)cc1 (stereo not drawn) | 3.4 | 2.0 | -6.4 | 5.7 | · | ·
C=CCc1cc(Cl)ccc1OCCCNC(C)C | -2.4 | 0.5 | 3.6 | 22.6* | -8.8 | -26.5
COc1ccccc1N1CCN(CCN2C(=O)CC3(CCCC3)CC2=O)CC1 | -0.8 | 1.2 | 1.3 | 19.7* | 1.5 | -18.0
COc1cc(CNC23CC4CC(CC(C4)C2)C3)ccc1OCc1ccccc1 | -4.7 | 0.1 | 3.2 | 21.6* | -8.2 | -32.9
CN(C)CC(NC(=O)c1cccc(S(=O)(=O)Nc2ccc3c(c2)OCO3)c1)c1ccccc1 (stereo not drawn) | -5.1 | 0.9 | 4.0 | 3.1 | · | ·
CCN(Cc1ccccc1)N=Nc1ccccc1 | -2.0 | -0.9 | 1.5 | 0.2 | · | ·
CCCn1c(C(C)C)n[nH]c1=S | -2.1 | 0.2 | -1.2 | 25.6* | 8.7 | -4.3
CCOCCCNC(=S)Nc1ccc(Br)cc1Cl | -3.0 | 1.0 | -3.4 | 20.1* | 4.8 | -6.3
COc1ccc(Cc2n[nH]c(=S)o2)cc1 | -1.2 | -0.8 | 1.3 | 6.1 | · | ·
COC(=O)C[C@H]1CC[C@@H]2[C@H](COc3ccc(NC(=O)C(C)C)cc3C(=O)N2C)O1 | · | · | 2.4 | 19.2* | -0.5 | -5.9
C=C1C(=O)OCC2C(C(=O)O)=CC3C(C)C(C)=CC123 (stereo not drawn) | -2.1 | 0.6 | -0.1 | 5.9 | · | ·
SMILES | MsrA act | MsrA inhibitor | rCAG binder | sPLA2-III inh | sPLA2 confirm | BODIPY interf | others
NC(=O)C1(Nc2ccc(-c3ccc(Br)cc3)cc2)CCCC1 | -6.4 | 0.8 | 2.2 | 20.5* | 12.2 | 3.2
CCN(CC)S(=O)(=O)c1ccc(OC)c(NC(=O)COc2ccc3c(C)cc(=O)oc3c2)c1 | -0.8 | 1.2 | 11.2 | 8.8 | · | ·
O=C(CSc1nnc(-c2ccc(S(=O)(=O)N3CCCC3)cc2)n1CC1CCCO1)NC1CC1 (stereo not drawn) | -3.4 | -0.8 | -3.3 | 2.7 | · | ·
CCOC(=O)NN1C(=O)c2ccccc2NC1c1ccccc1 (stereo not drawn) | -5.1 | 0.4 | -1.1 | 29.5* | 1.0 | -6.7
COc1ccc(/C=C/C(=O)NC(=S)NNC(=O)c2ccco2)cc1OC | -4.7 | 2.7 | 7.9 | 20.1* | 25.3* | -22.9
CCn1c(CSCc2ccc(Cl)cc2)n[nH]c1=S | -7.8 | -0.9 | -3.2 | 19.2* | 25.6* | 3.0
CN(C)CCNC(=O)c1coc(=O)c(Br)c1 | -2.7 | 4.2 | 2.8 | -1.1 | · | ·
CN(N=Cc1cccc2cccnc12)c1ccc([N+](=O)[O-])cc1[N+](=O)[O-] | -2.1 | 0.7 | 0.1 | -2.5 | · | ·
CCOC(=O)/C(C#N)=C/c1ccc(OC)c(OC)c1 | -2.2 | 0.9 | -0.3 | -0.1 | · | ·
NC(=O)C1CC(=O)N(c2ccc(OCc3ccc(Cl)c(Cl)c3)cc2)C1 (stereo not drawn) | -1.9 | -0.3 | 5.4 | 20.7* | 10.0 | -13.2
COc1ccc(C(=O)NNC(=O)c2ccc(C(C)(C)C)cc2)cc1 | -2.3 | 2.7 | -1.5 | -11.2 | · | ·
COc1ccc(-n2cc(-c3ccccc3)[nH]c2=S)cc1 | -6.0 | 0.3 | 3.7 | 19.3* | 40.6* | 2.0 | 535nm interf DR=>122
C[C@]12c3[nH]c4cc(-c5ccco5)ccc4c3CCN1C(=O)[C@@H](CC(=O)NCCc1ccccn1)C[C@@H]2C(=O)N1CCCCC1 | -11.9 | 2.1 | 9.2 | -0.7 | · | ·
CC(=O)/C(=N\Nc1cccc(Cl)c1)Sc1nnc(-c2ccccc2)n1-c1ccccc1 | -0.5 | 1.0 | 3.0 | 19.5* | 6.6 | -3.4
CCC(=O)Nc1ccc2c(c1)C(=O)N(C)[C@@H]1CC[C@@H](CC(=O)NCc3ccc(OC)cc3)O[C@H]1CO2 | · | · | 6.1 | 19.3* | 0.6 | -5.2
COc1ccccc1Cn1c(=S)[nH]c2cc(C(=O)NCCN3CCOCC3)ccc2c1=O | -2.0 | -0.1 | 2.8 | 11.7 | · | ·
COc1ccc(C(=O)NC(=S)NNC(=O)c2ccco2)cc1 | 0.3 | 1.3 | 3.6 | 19.3* | 28.6* | -2.2 | 535nm interf DR=>122
Fc1ccc2nc(Nc3nc4cc5c(cc4s3)OCCO5)sc2c1 | -3.1 | 3.7 | 27.9 | 23.9* | 15.2 | 6.5*
COC(=O)Cn1c2ccccc2c(=O)n1C(C)C | -10.9 | 1.3 | 0.6 | 20.3* | 1.3 | 1.4
O=C(CSc1nnc(-c2ccccc2)n1-c1ccc(Cl)cc1)NNC(=S)Nc1ccccc1 | -2.0 | 0.2 | 22.8 | 26.2* | 38.5* | -6.9 | 535nm interf DR=>122
O=C(NNC(=S)Nc1ccc(F)cc1)C1CC1c1ccc(Cl)cc1 (stereo not drawn) | -8.7 | -0.4 | 12.3 | 20.1* | 35.1* | 0.2 | 535nm interf DR=>122
COc1ccc(CN2C[C@@H](CO)O[C@@H](n3cnc4c(N5CCOCC5)ncnc43)C2)cc1 | -0.2 | 0.8 | 1.8 | 20.0* | -3.5 | -18.6
O=C(CSc1nc(-c2ccc(F)cc2)nc2c1Cc1ccccc1O2)Nc1cccc(C(=O)O)c1 | -13.9 | 0.4 | 22.1 | 7.4 | · | ·

From PubChem
